The values that follow come from PubChem BioAssay (Tox21).

Several values for one entry are separate records, joined by “and”; a condition that tells them apart may be missing. Identical values can stand only once. Records with an inconclusive call do not appear. Where a call stands in place of a potency, no number is given. The source holds several records for some structures; these can differ, active in one and inactive in another. Activity calls are given as the source filed them. Calls follow the shape of the full dose curve.
Potency is read from the fitted curve at half-maximal effect.

The nature of this assay: qHTS assay to identify small molecule agonists of the hypoxia (HIF-1) signaling pathway - cell viability counter screen (AID 1224844). Also: nearly all actives have a fitted effect of over 50% in size. Conditions: HRE-bla ME-180 viability, CellTiter-Glo luminescence, 17 h; series mostly up to 76.8 µM. The text has this:
National Center for Advancing Translational Sciences [NCATS]
NIH Chemical Genomics Center [NCGC]
U.S. Environmental Protection Agency [EPA]
National Institutes of Environmental Health Sciences [NIEHS]
National Toxicology Program [NTP]
U.S. Food and Drug Administration [FDA]
Hypoxia-inducible factor-1 (HIF-1) is the major hypoxia-regulated transcription factor that controls cellular responses to low oxygen concentration. HIF-1 is composed of two subunits: hypoxia responsive HIF-1-alpha and constitutively expressed HIF-1-beta, which is also known as aryl hydrocarbon receptor nuclear translocator. During hypoxic conditions, HIF-1-alpha heterodimerizes with HIF-1-beta and translocates into the nucleus where the HIF-1 complex binds to the hypoxia-response element (HRE) and activates expression of target genes such as VEGF (vascular endothelial growth factor). The HIF-1 pathway is essential to normal growth and development, and is involved in the pathophysiology of cancer, inflammation, and ischemia.
Using a beta-lactamase reporter-gene under control of the hypoxia response element, a cell-based assay [CellSensor(TM) HRE-bla ME-180 from Life Technologies, Carlsbad, CA] was used to measure hypoxia-induced signaling. Tox21 10K library compounds were measured for their ability to induce the reporter gene activity. The cytotoxicity of the Tox21 compound library against HRE-bla ME-180 cell line was tested in parallel by measuring cell viability using CellTiter-Glo assay (Promega, Madison, WI) in the same assay wells.
Tox21 Assay Protocol Summary:
HRE-bla ME-180 cells were dispensed at 2,000 cells per well in 6 uL of assay medium containing 0.5% dialyzed FBS into black wall/clear-bottom 1536-well plates using a Multidrop Combi (Thermo Scientific, Waltham, MA) dispenser. After the assay plates were incubated at 37C and 5% CO2 for 5 hrs, 23 nL of compounds dissolved in DMSO, positive controls or DMSO only was transferred to each well of the assay plate using a Pintool station (Kalypsys, San Diego, CA). The assay plates were incubated at 37C and 5% CO2 for 17 hrs. One uL of LiveBLAzerTM B/G FRET substrate (CCF4-AM) (Life Technologies) was added to each well using a Flying Reagent Dispenser (FRD, Aurora Discovery, San Diego, CA). After 2 hr incubation at room temperature, fluorescence intensity (405 nm excitation, 460 nm and 530 nm emissions) was measured using an Envision plate reader (PerkinElmer, Shelton, CT). For cytotoxicity, 4 ul/well of CellTiter-Glo reagent was added into the assay plates using an FRD. After 30 min incubation at room temperature, the luminescence intensity was measured using a ViewLux plate reader (PerkinElmer).
In general terms: qHTS replaces the single test concentration by a dilution series.
Turning to `CC(C)(C)NCC(O)COc1ccccc1OCC1CCCO1` (stereo not given), the Potency entry is “inactive”.

On to `Cc1c(O)cccc1C(=O)N[C@@H](CSc1ccccc1)[C@H](O)CN1C[C@H]2CCCC[C@H]2C[C@H]1C(=O)NC(C)(C)C`, for which the Potency was 12 µM (active) and inactive.

As for `Cc1cc(OCCOCC[N+](C)(C)Cc2ccccc2)ccc1C(C)(C)CC(C)(C)C`, the Potency is 24.4 µM (active) and 23.9 µM (active).

For the compound `Nc1cc(Cl)c(-c2cc(Cl)c(N)cc2Cl)cc1Cl`, the Potency is 38.9 µM (active).

As for `Cc1cc(Cc2cc(C)cc(C(C)(C)C)c2O)c(O)c(C(C)(C)C)c1`, the Potency is 9.82 µM (active) and 9.77 µM (active).

In the case of `CN(C)c1ccc2nc3ccc(=[N+](C)C)cc-3sc2c1`, the Potency was 5.92 µM (active) and 43.6 µM (active) and inactive.

`Oc1c(Cl)cc(Cl)cc1Sc1cc(Cl)cc(Cl)c1O`: the Potency was 19.5 µM (active) and 24.5 µM (active) and inactive.

For the compound `OCCN1CCNCC1`, the Potency entry was “inactive”.

Regarding `CCCCC/C=C/CC1CC(=O)OC1=O` (stereo not given), the Potency result was “inactive”.

For `CC(C)(C)c1ccccc1`, the Potency entry is “inactive”.

With `NCCO`, the Potency entry was “inactive”.

Take `CC(=O)CC(=O)Nc1ccc2[nH]c(=O)[nH]c2c1`: the Potency result was “inactive”.

Take `CCCCCCCCCCCCCC[P+](CCCC)(CCCC)CCCC`: the Potency was 21.8 µM (active) and 21.9 µM (active).

Take `CCCCOCCOC(=O)c1ccccc1C(=O)OCCOCCCC`: the Potency entry was “inactive”.

With `COc1nc(C)nc(Cl)c1NC1=NCCN1`, the Potency entry is “inactive”.

On to `c1ccc2c(c1)-c1cccc3c1c-2cc1ccccc13`, for which the Potency is 33.9 µM (active).

For the compound `CCN(CC)c1ccc2c(C)cc(=O)oc2c1`, the Potency entry is “inactive”.

On to `CC1=C(C=O)C(C)(C)CC=C1`, for which the Potency entry is “inactive”.

For `CC(=O)Nc1ccc(C(=O)CCl)cc1`, the Potency result was “inactive and 11 µM (active)”.

`Cc1ccnc2c1NC(=O)c1cccnc1N2C1CC1`: the Potency result is “inactive”.

Take `c1cc(C(c2ccc(OCC3CO3)cc2)C(c2ccc(OCC3CO3)cc2)c2ccc(OCC3CO3)cc2)ccc1OCC1CO1` (stereo not given): the Potency result is “inactive”.

Turning to `NC(Cc1ccc(Cl)cc1)C(=O)O` (stereo not given), the activity change, negative = cytotoxicity is 0.588% [at 0.29 µM] (inactive).

In the case of `CCCN[C@H]1CCc2nc(N)sc2C1`, the Potency entry is “inactive”.

As to `c1ccc2n[nH]nc2c1`, the Potency entry is “inactive”.

Turning to `CCCCCCCCCCCCc1ccccc1O`, the Potency was 19.5 µM (active).

With `CC(C)C(=O)c1c(C(C)C)nn2ccccc12`, the Potency result is “inactive”.

Turning to `C=C(C)C1CC=C(C)C(OC(C)=O)C1` (stereo not given), the Potency result is “inactive”.

For `CCCCCCCCCCCCCCCCCl`, the activity change, negative = cytotoxicity was 8.74% [at 15.8 µM] (inactive).

As to `CCCC(=O)c1ccccc1`, the Potency entry is “inactive”.

In the case of `CCn1cc(C(=O)O)c(=O)c2cc(F)c(N3CCNC(C)C3)c(F)c21` (stereo not given), the Potency result was “inactive”.

Take `C=C(C)C(=O)O`: the Potency entry is “inactive”.

For `CNC1(C)C2CCC(C2)C1(C)C` (stereo not given), the Potency result is “inactive”.

Consider `O`, for which the Potency result was “inactive”.

Take `Nc1ccc2cc3ccccc3cc2c1`: the Potency result is “inactive”.

For the compound `O=C(O)Cn1cnnn1`, the Potency entry is “inactive”.

Regarding `N[C@@H]1CONC1=O`, the Potency entry is “inactive”.

Regarding `CC[C@]1(O)C[C@@H]2CN(CCc3c([nH]c4ccccc34)[C@@](C(=O)OC)(c3cc4c(cc3OC)N(C)[C@H]3[C@@](O)(C(=O)OC)[C@H](OC(C)=O)[C@]5(CC)C=CCN6CC[C@]43[C@@H]65)C2)C1`, the Potency result was “inactive”.

For `CCOC(=O)C(C)C(C)=O` (stereo not given), the Potency entry was “inactive”.

With `CC(=O)OCCOCCOCCOC(C)=O`, the Potency entry is “inactive”.

Regarding `CCCCN(CCO)CCCC`, the Potency entry is “inactive”.
